Assay results reported in PubChem BioAssay AID504332 (National Center for Advancing Translational Sciences (NCATS), 2011).
The campaign covered roughly 350,000 compounds. About 31,000 (8.9%) were called active. About 15% were inconclusive and are not listed. The entries come from a sample that favours actives as a whole. Unmarked numbers belong to inactive results. Calls follow the shape of the dose curve; as a rule, active = well fitted inhibition curve with a large enough effect; inconclusive = small, poorly fitted or top-dose-only effect; inactive = no such curve, though single readings can be large or run the other way.

Molecular target: Histone-lysine N-methyltransferase EHMT2 (Homo sapiens) (UniProt Q96KQ7)
Sequence (Q96KQ7 913-1193 limits assumed): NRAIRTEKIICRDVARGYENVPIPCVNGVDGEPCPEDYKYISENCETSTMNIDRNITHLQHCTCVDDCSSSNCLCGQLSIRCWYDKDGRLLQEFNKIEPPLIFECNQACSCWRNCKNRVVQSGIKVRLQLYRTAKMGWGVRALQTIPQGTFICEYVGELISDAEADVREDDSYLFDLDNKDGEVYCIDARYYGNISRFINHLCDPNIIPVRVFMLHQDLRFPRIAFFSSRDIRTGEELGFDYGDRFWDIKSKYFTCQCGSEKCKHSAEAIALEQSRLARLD
Assay: qHTS Assay for Inhibitors of Histone Lysine Methyltransferase G9a; also: nearly all actives have a fitted effect of over 75% in size
Details: G9a H3K9 monomethylation, AlphaScreen, 2 h; series mostly up to 59 µM; activity, negative = inhibition: at the top concentration
How it was run: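 Readings reflect AlphaScreen signal from monomethyl-H3K9 antibody detection. HMT at 20 nM; substrate b-H3K9 500 nM; cofactor SAM 20 uM; 2 h RT reaction; compounds tested as titrations in qHTS with 15 min preincubation.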
% is scaled to controls: 0 for no effect and ±100 for the full control effect; potency is read from the fitted curve at half-maximal effect.

Structure (SMILES) | activity, negative = inhibition | Potency
O=C(NCc1cccc(Cl)c1)C1=CC=CN2CCS(=O)(=O)N=C12 | -59.1% [at 12.7 µM] | –
COc1ccc(-c2cc(C(=O)NC(Cc3c[nH]c4ccccc34)C(=O)O)c(C)o2)cc1OC (stereo not drawn) | – | 10 µM (active)
COc1ccc(C(=O)Nc2nonc2-c2ccc(OC)c(OC)c2)cc1Cl | 1.07% | –
CCOc1ccc(CC(=O)NCCc2csc3nc(-c4ccccc4F)nn23)cc1 | 34.6% | –
Cc1cc(C)cc(OCC(=O)Nc2c(C(=O)c3ccccc3)oc3ccccc23)c1 | -0.593% | –
CSc1ccccc1-c1nnc(NC(=O)c2ccc3c(c2)OCCO3)o1 | 64.6% | –
Cc1ccc(-c2nc(-c3cccnc3)sc2CC(=O)Nc2ccc(C)c(Cl)c2)cc1 | – | 8.91 µM (active)
CCc1ccccc1OCCSc1nc(-c2cccs2)nc2cc(=O)[nH]n12 | 8.02% | –
C[C@@H](NC(=O)c1nc[nH]c1C(=O)N1CCN(C(=O)OC(C)(C)C)CC1)c1ccccc1 | 4.62% [at 2.33 µM] | –
Cc1cc2nc3n(c2cc1C)CC1CC(C(=O)NCCC(C)C)N(C)C31 (stereo not drawn) | 5.1% [at 12.7 µM] | –
CC(=O)N(C1=C(Cl)C(=O)c2ccccc2C1=O)c1ccc(C(=O)O)cc1 | – | 0.891 µM (active)
Cc1cccc(NC(=O)c2nnn(CC(=O)Nc3ccc(C(C)C)cc3)c2N)c1C | 8.78% | –
CCOc1ccc(CCNC(=O)COC(=O)C2CCN(c3ccc(C(F)(F)F)cn3)CC2)cc1OCC | 4.55% [at 102 µM] | –
CN(C)CCCn1c(SCc2ccc(Cl)cc2)nnc1-c1ccncc1 | 14% [at 0.501 µM] | –
CN(CC(=O)NNC(=O)CNC(=O)c1ccccc1Cl)S(=O)(=O)c1ccc(Cl)cc1 | 4.73% [at 0.501 µM] | –
O=C(Nc1cccc(NC(=O)N2CCN(c3ccccc3)CC2)c1)N1CCN(c2ccccc2)CC1 | -38.9% [at 102 µM] | –
CNC(=O)CN1C(=O)c2cccnc2Sc2ccccc21 | 18.1% | –
COc1ccc(CNc2nc(-c3ccc(Cl)cc3)nn2C(=O)c2ccccc2)cc1 | 9.43% | –
CCOC(=O)C1CCN(Cc2ccc(-c3ccccc3)cc2)CC1 | – | 28.2 µM (active)
CCC1C(=O)NCCN1C(=O)c1ccc2nc(Cc3ccc(OC)cc3)oc2c1 (stereo not drawn) | -13.6% [at 102 µM] | –
OC(COc1cccc2ccccc12)CN1CCN(c2ccccn2)CC1 (stereo not drawn) | – | 50.1 µM (active)
O=C(COC(=O)Cc1ccccc1F)NCCc1ccccc1 | -6.48% [at 2.33 µM] | –
Cc1nc(-c2ccc([N+](=O)[O-])cc2)c(-c2ccccc2)o1 | – | 15.8 µM (active)
CNC(=O)c1ccc(-c2nc(CN3CCc4ccccc43)c(C)o2)cc1 | -0.994% [at 12.7 µM] | –

Structure (SMILES) | activity, negative = inhibition | Potency
COc1ccc(Nc2cc(C(=O)NCCCN(C)c3ccccc3)c3ccccc3n2)c(OC)c1 | – | 7.94 µM (active)
Cc1nc2ccccc2c(=O)n1Cc1ccc([N+](=O)[O-])cc1 | -6.02% [at 102 µM] | –
COc1ccc2sc(-c3ccc(N(C)C)cc3)c(C#CCO)c2c1 | 8.02% [at 0.501 µM] | –
O=C(c1cccc([N+](=O)[O-])c1)N1CCN(C(=O)c2ccco2)CC1 | -8.6% [at 102 µM] | –
O=C(Nc1ccon1)c1nc[nH]c1C(=O)NCc1ccccc1 | 4.11% [at 0.501 µM] | –
CCOC(=O)c1c(-c2ccc(C)cc2)csc1/N=C(\C)C1=C(O)c2ccccc2C1=O | – | 28.2 µM (active)
O=C(CN1C(=O)NC2(CCCCC2)C1=O)N1CCN(C(=O)c2cccs2)CC1 | -17% [at 2.33 µM] | –
Nc1cc(C(F)(F)F)ccc1N1CCOCC1 | – | 50.1 µM (active)
CC1CC(C)CN(C/C=C/c2ccccc2[N+](=O)[O-])C1 (stereo not drawn) | – | 50.1 µM (active)
COc1cccc(NC(=O)COc2cc(C)cc3oc(=O)cc(C)c23)c1 | -12.2% [at 102 µM] | –
Fc1ccc(OCc2nn3c(Cn4nnc5ccccc54)nnc3s2)cc1 | – | 11.2 µM (active)
CN(CC(=O)Nc1cccc(F)c1)CC(=O)Nc1cccc([N+](=O)[O-])c1 | -15.7% | –
O=C(Nc1ccc(-c2csc(Nc3cccc(C(F)(F)F)c3)n2)cc1)c1cccc(C(F)(F)F)c1 | -6.74% [at 12.7 µM] | –
Cc1cc(OCC(=O)NCC2(N(C)C)CCCCC2)cc(C)c1Cl | -5.48% | –
Cc1ccc(CSCC(=O)N(C)CC(=O)Nc2cccc(F)c2)cc1 | 5.8% [at 102 µM] | –
C=CCOC(=O)C1=C(C)OC(N)=C(C#N)C1c1ccc(F)cc1 (stereo not drawn) | 14.3% [at 2.33 µM] | –
CCCC(=O)N1CCN(c2nc3c(OC)ccc(C)c3s2)CC1 | -5.08% | –
Cc1cc(C)c2oc(C(=O)Nc3ccc(S(=O)(=O)N(C)c4ccccc4)cc3)cc(=O)c2c1 | 3.25% | –
O=C(CCc1ccccc1)NNC(=O)c1ccc(Br)cc1 | 2.57% [at 102 µM] | –
C=CCn1c(SCC(=O)NC(=O)Cc2ccccc2)nc2ccccc2c1=O | 24.2% [at 12.7 µM] | –
O=C(NCc1ccccc1)c1ccc2c(c1)nc1n2CCCCC1 | 14.7% | –
COc1ccccc1N1CCN(C(=O)c2cc(=O)c3cc(C)cc(C)c3o2)CC1 | -10.5% [at 2.33 µM] | –
CCOc1ccc(/C=C/C(=O)N(CC)CC(=O)NCc2cccs2)cc1OC | 7.69% [at 2.33 µM] | –
Cc1ccc(NC(=O)CSc2nc3c(c(=O)[nH]2)CN(Cc2ccc4c(c2)OCO4)CC3)cc1C | -35.4% | –
